Measurements as given in publication PMC4336329 (PLoS ONE, 2015).
The whole screen tested about 310,000 compounds, of which about 14,000 (4.5%) showed an effect of 50% or more. The effect is printed as a negative number. Many of the other results were omitted from the sample, so strong results are more common in it than they were.

Molecular target: human ether-à-go-go-related gene (hERG) potassium channel (human, UniProt Q12809)
Test: primary screen, population patch clamp on CHO cells stably expressing hERG; higher = less effect of the substance
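Note: peak tail current of the secondary pulse compared with the same well before compound.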

human ether-à-go-go-related gene (hERG) potassium channel, sequence (Q12809 whole entry, looked up): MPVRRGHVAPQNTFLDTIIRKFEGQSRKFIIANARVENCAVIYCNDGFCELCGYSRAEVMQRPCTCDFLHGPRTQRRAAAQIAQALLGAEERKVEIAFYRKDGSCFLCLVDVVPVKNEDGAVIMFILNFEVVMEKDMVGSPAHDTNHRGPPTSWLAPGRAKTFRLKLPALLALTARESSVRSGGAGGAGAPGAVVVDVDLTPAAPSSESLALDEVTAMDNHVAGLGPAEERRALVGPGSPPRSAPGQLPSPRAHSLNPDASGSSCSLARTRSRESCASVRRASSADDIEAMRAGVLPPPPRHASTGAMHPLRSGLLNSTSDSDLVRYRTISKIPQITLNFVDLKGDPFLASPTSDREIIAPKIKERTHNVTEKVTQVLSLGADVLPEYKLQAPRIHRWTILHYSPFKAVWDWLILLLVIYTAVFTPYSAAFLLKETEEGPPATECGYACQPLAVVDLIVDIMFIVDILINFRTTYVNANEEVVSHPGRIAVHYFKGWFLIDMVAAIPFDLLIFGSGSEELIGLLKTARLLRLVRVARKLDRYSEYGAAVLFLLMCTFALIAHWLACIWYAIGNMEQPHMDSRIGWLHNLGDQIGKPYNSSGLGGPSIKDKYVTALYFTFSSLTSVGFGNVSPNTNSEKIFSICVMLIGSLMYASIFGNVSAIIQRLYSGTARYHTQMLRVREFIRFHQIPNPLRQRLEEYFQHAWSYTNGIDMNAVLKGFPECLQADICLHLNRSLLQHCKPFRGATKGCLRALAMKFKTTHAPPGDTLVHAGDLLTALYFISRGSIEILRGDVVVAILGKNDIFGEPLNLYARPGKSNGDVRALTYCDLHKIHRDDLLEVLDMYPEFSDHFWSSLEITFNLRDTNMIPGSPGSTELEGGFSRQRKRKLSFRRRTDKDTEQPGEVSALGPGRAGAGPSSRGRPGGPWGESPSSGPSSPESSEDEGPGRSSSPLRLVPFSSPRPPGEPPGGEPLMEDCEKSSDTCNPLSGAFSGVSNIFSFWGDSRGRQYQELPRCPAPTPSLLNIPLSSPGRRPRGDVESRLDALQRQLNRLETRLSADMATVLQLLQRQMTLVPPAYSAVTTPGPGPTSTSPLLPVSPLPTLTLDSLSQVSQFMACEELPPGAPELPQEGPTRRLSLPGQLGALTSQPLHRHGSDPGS

Compound	hERG current change (%, negative = inhibition) at 10uM [%]
COc1ccc(N(C(C)C(=O)N/N=C/c2cc(Br)c(C)o2)S(C)(=O)=O)cc1 (centres unmarked)	-54
COc1ccc(-c2cc(=[NH+]c3ccccc3)c3cc(C)ccc3o2)cc1.[O-][Cl+3]([O-])([O-])[O-]	24.8
O=C(NCCc1ccccc1)c1cccnc1	7.59
O=P(CCCCCCCCCP(=O)(c1ccccc1)c1ccccc1)(c1ccccc1)c1ccccc1	-56.1
O=C(NC1CCCC1)C(c1ccncc1)N(C(=O)c1ccco1)c1ccccc1 (centres unmarked)	-5.61
COC(=O)CCCCCCCCCC[N+]1(C)CCCCC1.[I-]	-0.248
COc1ccc(CCN(C)Cc2c(F)cccc2F)cc1OC	-25.6
O=C(NCCCn1ccnc1)/C(=C\c1cccs1)NC(=O)c1cccs1	-62
Cc1cc(C)cc(NC(=O)CSc2nnc(-c3ccccc3)n2N)c1	6.38
O=C(NC1CCCN(Cc2ccc(Cl)cc2)C1)c1ccccc1C(F)(F)F (centres unmarked)	-16.9
COc1ccc(-n2cccc2C=O)cc1	16.7
CCCOc1cccc(NC(=O)OC2CCN(C)CC2)c1.O=C(O)/C=C/C(=O)O	-15.7
CN1CCN(c2ccc(C(N)=O)cc2N)CC1	6.81
COc1ccc(CCNC(=O)Cc2nn(C)c(=O)c3ccccc23)cc1OC	0.902
CC(C)Cc1nnc(NC(=O)CCC(=O)N2CCC(C)CC2)s1	0.442
CCn1c(/C=C/Nc2ccccc2)[n+](CC)c2cc(Cl)c(Cl)cc21.[I-]	-79.3
CCc1c(O)nc(SCC(N)=O)n(-c2ccccc2F)c1=O	7.56
O=C(COC(=O)CNC(=O)c1cccc([N+](=O)[O-])c1)Nc1cccc(S(=O)(=O)N2CCCCC2)c1	-30.8
CC(OC(=O)C1CCN(S(=O)(=O)c2ccccc2)CC1)C(=O)Nc1ncc(Cl)cc1Cl (centres unmarked)	-64

Compound	hERG current change (%, negative = inhibition) at 10uM [%]
Cc1cc[n+](-c2[nH]c(=O)sc2/C=N/N=C(\[O-])c2ccncc2)cc1	5.61
Cc1ccc(-c2ccc(=O)n(CC(=O)N3CCC4(CC3)OCCO4)n2)cc1	5.07
COc1ccccc1NC(=O)C(C)Sc1nc2ccccc2c(=O)n1CC1CCCO1 (centres unmarked)	-37.2
Cc1ccc(OCC(=O)N(C)CC(=O)Nc2ccc(Cl)c(C(F)(F)F)c2)c([N+](=O)[O-])n1	-54.8
CCC1CCCCN1C(=O)c1ccc(OC2CCN(Cc3ccccn3)CC2)cc1 (centres unmarked)	5.27
Cn1nnnc1SCC(=O)N1CCN(c2ccccc2)CC1	12.4
O=C(c1ccc(COc2ccccc2Cl)o1)N1CCN(c2ccccc2)CC1	-24.1
Cc1ccccc1CSCCNC(=O)CSCc1ccc([N+](=O)[O-])cc1	-51.3
NNC(=O)CN1C(c2ccccc2)=Nc2ccc(Br)cc2C1c1ccccc1 (centres unmarked)	-20
COC(=O)c1c(C)oc2c1cc(NS(=O)(=O)c1ccc(C(=O)O)cc1)c1ccccc12	7.86
CCCOC(=O)c1cccc(NC(=O)COc2ccc([N+](=O)[O-])cc2)c1	-26.9
Cc1ccccc1NC(=O)CSc1nnc(CNC(=O)c2ccc3c(c2)OCO3)n1C	1.34
CC(=O)n1nc2nc(C)cc(C)c2c1N	13.9
CCCc1oc(C(=O)O)cc1CN1CCOCC1.Cl	8.54
CNCC(=O)Nc1ccc(OC(F)(F)F)cc1.Cl	-3.92
Cc1ccccc1Nc1nc(N)nc(COC(=O)CCS(=O)(=O)c2ccccc2)n1	-14.4
COc1cccc2cc(C(C)=O)oc12	15.5
O=C(C[n+]1cccc(C(=O)N/N=C/c2ccc(Br)cc2)c1)c1ccccc1	-56.5
O=C(N/C(=C\c1ccc([N+](=O)[O-])cc1)C(=O)N1CCOCC1)c1ccco1	-69.2

Compound	hERG current change (%, negative = inhibition) at 10uM [%]
Cc1ccc(S(=O)(=O)NC(=O)c2cc(C)n(CCCn3ccnc3)c2C)cc1	-2.28
COc1cc(C(=O)NNC(=O)c2cc(S(=O)(=O)N(C)C)ccc2N2CCCC2)cc(OC)c1OC	15.1
COc1ccccc1N1CCN(C(=O)c2cccc3c(=O)c(C)c(-c4ccccc4)oc23)CC1	-31.2
COc1ccccc1-n1cnc2sc(C)c(C)c2c1=O	5.71
Cc1cccc(C(=O)NNS(=O)(=O)c2ccccc2[N+](=O)[O-])c1	1.16
O=C(N/C(=C/c1cccs1)C(=O)N1CCCCCC1)c1ccccc1	-21
COc1ccc(N2CCN(C(=O)CSc3ncccc3-c3nc4ccccc4[nH]3)CC2)cc1	-53.4
Cc1ccc2nc(N(CCCN(C)C)C(=O)c3cc4ccccc4oc3=O)sc2c1.Cl	-33.7
CC(C)(C)C(=O)Oc1cccc(Nc2ncnc3ccccc23)c1	9.76
Cc1ccc(NS(=O)(=O)c2ccc(C)c(C(=O)N3CCN(C)CC3)c2)cc1.Cl	-14.8
O=C(Cc1ncc(C(F)(F)F)cc1Cl)N1CCN(c2ccc(F)cc2)CC1	-41.3
COc1ccc(Cl)c2sc(N(CCN(C)C)C(=O)CCS(=O)(=O)c3ccc(C)cc3)nc12.Cl	-7.51
CCOc1cccc(CN2CCC(n3nccc3NC(=O)C3CC3)CC2)c1O	-64.2
COc1ccc(S(=O)(=O)NCc2ccc(C(=O)N(C)Cc3ccco3)cc2)cc1	-19.1
CCOC(=O)C1CCCN(S(=O)(=O)c2ccc3c4c2CC(=O)N4CC(C)S3)C1 (centres unmarked)	-0.356
CCN1CCN(Cc2cc(Br)cc(OC)c2O)CC1	-20.4
CC(=O)c1ccc(S(=O)(=O)N2CCC(Oc3ccc(-n4cnnn4)cc3)CC2)cc1	21.9
CCOC(=O)N1CCC(Nc2ccc3nnc(-c4ccccc4)n3n2)CC1	-82
